# Measurements: PubChem BioAssay (NCI)
# About 83,000 compounds went through this panel and 20% of them were active in at least one assay; those are over-represented in the sample as a whole.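 Cell lines were cultured in 96-well plates, exposed to a single compound concentration, and assessed for percent growth 48 hours later.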 A number with no mark means an inactive call. Active and inactive are the calls of the source. The calls were made as follows: active = growth percent below 10; inactive = the rest.
# Tested on: SN12C renal
# Experiment: NCI-60 one-dose screen, 48 h (100 = growth as untreated, 0 = no growth, -100 = all killed)
# Conditions: 10 µM
row,SMILES,growth
1,CCN(CC)CCNc1ccc(CO)c2oc3cc(Cl)ccc3c(=O)c12,76.3%
2,O=C(O)C(SC(C(=O)O)c1ccccc1)c1ccccc1 (centres undefined),99.9%
3,COc1ccc(-c2nc3ccccn3c2-c2nnc(-c3cc(OC)c(OC)c(OC)c3)o2)cc1,69.7%
4,N#Cc1c(C#N)c(SSc2c(C#N)c(C#N)c(N)n2-c2ccccc2)n(-c2ccccc2)c1N,99.3%
5,Cc1ccc(-c2nc(/C=C3/C(=O)N(C)c4ccc(F)cc43)c3ccccn23)cc1,96.1%
6,CCN(CC)CCSCCCNc1c2ccc(Cl)cc2nc2ccc(OC)cc12,-32% (active)
7,CN1CC[C@@H](c2c(O)cc(O)c3c(=O)cc(-c4ccccc4Cl)oc23)[C@@H](O)C1,26.8%
8,NC1=NC(=O)C(c2ccccc2)(c2ccccc2)S1,106%
9,CCc1ccc2c(c1)N(CCO)C1=C(C(=O)OC1)C2c1ccccc1 (centres undefined),105%
10,Cc1cccc2c(NCCN(C)C)c3cccc(C(=O)NCCN(C)C)c3nc12,15.9%
11,CCCN(CCC)CCC(O)c1cc2c(c3ccccc13)CCCC2 (centres undefined),82%
12,COc1ccc2c(c1)/C(=C\c1c[nH]c3ccc(OC)cc13)C(=O)N2,52.8%
13,Nc1ccn(C2CC(O)C(CO)O2)c(=O)n1 (centres undefined),108%
14,COc1cccc(C2C3=C(COC3=O)N(CCO)c3cc(OC)ccc32)c1 (centres undefined),27%
15,C=C(C(=O)c1ccccc1)C(NC(C)(C)C)c1ccccc1 (centres undefined),2.42% (active)
16,CCCC1(CC(=O)O)OCCc2c1[nH]c1ccccc21 (centres undefined),98%
17,CN(C)C(=S)N/N=C\C=N/NC(=S)N(C)C,88.4%
18,C=C(NC(=O)C(=C)NC(=O)c1csc(C2=NC3c4csc(n4)C4NC(=O)c5csc(n5)C(C(C)(O)C(C)O)NC(=O)C5CSC(=N5)/C(=C/C)NC(=O)C(C(C)O)NC(=O)c5csc(n5)C3(CC2)NC(=O)C(C)NC(=O)C(=C)NC(=O)C(=C)NC(=O)C(C(C)C)NC2C=Cc3c(C(C)O)cc(nc3C2O)C(=O)OC4C)n1)C(N)=O (centres undefined),30.4%
19,COc1ccc2nc3ccccc3c(NCCNCC(C)O)c2c1 (centres undefined),-4.73% (active)
20,CN(C)CCN1C(=O)c2cccc3cc(N)cc(c23)C1=O,30.9%

row,SMILES,growth
1,COc1ccc(N2C(=O)C3c4[nH]c5ccc(OCc6ccccc6)cc5c4C4CCC(C(C)C)CC4C3C2=O)cc1 (centres undefined),103%
2,CC(C)C[C@H](NC(=O)[C@H](Cc1cccc2ccccc12)NS(=O)(=O)c1cccc2cccnc12)B(O)O,8.75% (active)
3,O=C(CC(C(=O)c1ccccc1)N1CCOCC1)c1ccccc1 (centres undefined),87.3%
4,NC(=O)SCC(=O)Nc1ccc(S(N)(=O)=O)cc1,95.6%
5,CCCCN(CCCC)CCCCCCCCC(O)c1cc2ccccc2c2ccccc12 (centres undefined),64.9%
6,O=C(CCCCCCC(=O)Nc1cccnc1)NO,71.2%
7,COc1ccc2nc3cc(Cl)ccc3c(NCCNCC(C)O)c2c1 (centres undefined),27.3%
8,Clc1cccc(-c2nc(-c3cccs3)no2)c1,97.1%
9,CCCCCCCCCCCCCCCCCCOCC(COCCOCC[N+]1(CCCCCC(=O)[O-])CCCC1)Oc1ncccn1 (centres undefined),46.6%
10,CC/C(=N\N=C(/CC)c1ccc(Br)cc1)c1ccc(Br)cc1,96%
11,O=C1OCC2=C1C(c1ccc(Cl)c(Cl)c1)c1cc3c(cc1N2CCO)OCCO3 (centres undefined),41.7%
12,COc1cc2nc(Nc3cccc(NC(C)=O)c3)nc(N)c2cc1OC,95.5%
13,Cc1nc2ccc(CN(C)c3ccc(C(=O)N[C@@H](CCC(=O)O)C(=O)O)s3)cc2c(=O)[nH]1,47.7%
14,CCCCCCCCN(CCCCCCCC)CCCCCCCCCN1CCCc2cc(OC)ccc21,82.7%
15,Nc1ncnc2[nH]c(=O)[nH]c12,90.9%
16,COc1ccc2c(c1)sc1nc(-c3ccccc3)c(-c3cccnc3)n12,98.2%
17,C=C(Cl)[C@@](Cl)(CBr)CC[C@@H](Br)C(C)(C)Cl,72%
18,C[N+](C)(C)c1ncnc2nc[nH]c12,108%
19,COC(=O)[C@@H]1[C@H](O)[C@H](C)[C@H](O)[C@@](C)(O)/C=C\C=C(C)C(=O)Nc2c(C)c(OC(C)=O)c3c(c2O)C(=O)C(C)=C2OCOC(=C23)C(C)=C[C@@](C)(O)[C@H](O)[C@@H](C)[C@H]1OC(C)=O,108%
